Screens as filed in PubChem.
This is a sample that favours compounds with a hit; in the whole collection about 9.2% have one here.
FLuc modulator: qHTS profiling assay for firefly luciferase inhibitor/activator using purifed enzyme and Km concentrations of substrates (counterscreen for miR-21 project). Luciferin 4-monooxygenase (Photinus pyralis), P08659. purified FLuc, Km substrates, luminescence inhibition. Potency, µM (highest dose often 57.5 µM), for the others: at the top dose activity change, negative = inhibition, most hits filed as inhibitors. 360,000 compounds, 6.9% hits. AID 588342, 2011;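 further: plate controls were vehicle for no effect and reference inhibitor for full effect; nearly all actives have a fitted effect of over 55% in size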
Target sequence (P08659 whole entry, looked up): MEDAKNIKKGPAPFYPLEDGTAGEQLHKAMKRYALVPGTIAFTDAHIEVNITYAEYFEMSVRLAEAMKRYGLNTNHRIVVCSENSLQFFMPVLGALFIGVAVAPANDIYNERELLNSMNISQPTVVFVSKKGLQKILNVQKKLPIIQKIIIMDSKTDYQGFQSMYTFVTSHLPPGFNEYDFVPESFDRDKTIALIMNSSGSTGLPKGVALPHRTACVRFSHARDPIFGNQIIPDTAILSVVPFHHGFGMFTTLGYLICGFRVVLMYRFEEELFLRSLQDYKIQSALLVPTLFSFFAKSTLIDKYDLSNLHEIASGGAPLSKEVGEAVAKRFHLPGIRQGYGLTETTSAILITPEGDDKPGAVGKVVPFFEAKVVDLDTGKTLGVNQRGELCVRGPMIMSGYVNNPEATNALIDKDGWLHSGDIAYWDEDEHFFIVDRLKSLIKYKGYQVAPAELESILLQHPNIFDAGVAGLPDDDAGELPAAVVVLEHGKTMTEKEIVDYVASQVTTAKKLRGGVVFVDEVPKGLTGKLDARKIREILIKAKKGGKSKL
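Purified P. pyralis luciferase (10nM final) with 10uM D-luciferin and 10uM ATP (Km levels) in 50mM Tris acetate pH 7.5, 10mM Mg acetate, 0.01% Tween-20, 0.05% BSA; qHTS 6-point titration, ~60 µM downward; luminescence read.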
ELG1 genotox: qHTS screen for small molecules that induce genotoxicity in human embryonic kidney (HEK293T) cells expressing luciferase-tagged ELG1; HEK293T ELG1-luciferase reporter, luminescence, 16 h; Potency, µM (doses to about 46 µM), for inactives: top-dose activity change, positive = activation, usual class: activators; 330,000 compounds, 1.3% hits; further: % of control where 0% means no effect; nearly all actives have a fitted effect of over 60% in size
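DMSO vehicle served as control against compound-treated ELG1-luciferase HEK293T cells; exposure lasted 16 hr at 37 °C and 5% CO2, followed by ONE-Glo luminescence detection after 30 min.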
Rab9 prom act: qHTS Assay for Rab9 Promoter Activators; Huh7 Rab9 promoter-luciferase reporter, luminescence, 24 h; Potency, µM (doses to about 9.22 µM), without a hit: at the highest dose activation, negative = inhibition, usual class: activators; 320,000 compounds, 2.8% hits; AID 485297, 2010; further: % of control where 0% means no effect; nearly all actives have a fitted effect of over 60% in size
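Huh7 reporter line, Rab9 promoter upstream of luciferase. Compound exposure 24 h at 37 °C in reduced-serum medium with 10% FBS. Read-out: luminescence.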
NPC1 promoter act: qHTS Assay for NPC1 Promoter Activators; Huh7 NPC1 promoter luciferase reporter, 24 h; Potency, µM (titrated, usually from 9.22 µM), without a hit: top-dose activation, actives largely listed as activators; 320,000 compounds, 2.4% hits; further: % of control where 0% means no effect; nearly all actives have a fitted effect of over 60% in size
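Stable NPC1-promoter luciferase Huh7 line; cpd (DMSO) 24 h, 37 °C, 5% CO2; Amplite luciferase reagent 10 min RT; luminescence readout. qHTS format.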
ELG1 repair inh: qHTS screen for small molecules that inhibit ELG1-dependent DNA repair in human embryonic kidney (HEK293T) cells expressing luciferase-tagged ELG1. HEK293T ELG1-luciferase reporter, luminescence, 16 h; DNA damage induced by 5-fluorouridine. Potency, µM (highest dose often 46.1 µM), without a hit: at the top dose activity change, negative = inhibition, most hits filed as inhibitors. 330,000 compounds, 2.3% hits; further: on the % scale 0 is the no-effect control and ±100 the full control effect; nearly all actives have a fitted effect of over 55% in size
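Overnight (16 hr) co-exposure of 2,000 cells/well to 5-fluorouridine and compound at 37 °C preceded detection. Luciferase was quantified via ONE-Glo luminescence; loss of signal denotes inhibition.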
SMN2 splice enh: qHTS Assay for Enhancers of SMN2 Splice Variant Expression | HEK293 SMN2-luciferase splicing reporter, luminescence, 30-36 h | Potency, µM (highest dose often 46.1 µM), without a hit: top-dose activity change, positive = activation, hits mostly activators | 210,000 compounds, 2.8% hits; further: % of control where 0% means no effect; nearly all actives have a fitted effect of over 55% in size
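HEK293 cells carry an SMN2 […]–luciferase reporter in which exon 7 inclusion puts luciferase in frame. Cells were plated 10-12 h before compound addition, then incubated 30-36 h at 37C. ONE-Glo luminescence was read; sodium butyrate at 4.5 mM final served as control.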
An asterisk follows results filed as active; ? = inconclusive; . = no result shown; [ ] = dose if it differs, or a comment. The call rests on the fitted dose curve; in most records, active means well fitted curve in the direction sought with a large enough effect; inconclusive means small, poorly fitted or top-dose-only effect, or another doubt; inactive means no such curve, though single readings can be large; an effect the other way counts as inactive or inconclusive. Potency means the concentration at half of the fitted maximal effect.

SMILES	FLuc modulator	ELG1 genotox	Rab9 prom act	NPC1 promoter act	ELG1 repair inh	SMN2 splice enh
COc1cc2c(-c3ccc(O)cc3)nc3c(c(C)nn3-c3ccccc3)c2cc1OC	1.5%	2.3%	-11.6%	-11.1%	9.2µM*	-46.0%
CC(=O)Nc1ccc(NC(=O)C2CCCCC2C(=O)O)cc1 (stereo not given)	0.8%	1.2%	-2.7%	-0.8%	15.3%	5.5%
COC(=O)c1ccc(NC(=O)Nc2ccccc2F)cc1	2.13µM*	?	0.447µM*	0.398µM*	?	2.51µM*
COc1ccc(OC)c(/C=N/NC(=O)c2cc3c(OC)c(OC)ccc3[nH]2)c1	4.78µM*	0.4%	2.6%	-2.0%	?	17.3%
OC(COCc1ccc(Cl)cc1)CN1CCN(CC(O)COCc2ccc(Cl)cc2)CC1 (stereo not given)	-13.7%	-1.1%	-34.3%	-13.7%	20.6µM*	-50.6%
O=C(CN1CCCC1)Nc1ccccc1C(=O)c1ccccc1	1.1%	1.7%	-4.5%	0.8%	36.1%	.
COc1ccc(-c2ccc(S(=O)(=O)n3nc(OC(=O)c4cccs4)cc3N)cc2)cc1	-4.7%	-2.1%	13.9%	-0.8%	8.3%	.
CC(=O)Nc1cc(NC(C)=O)cc(C(=O)OCC(=O)c2ccc3c(c2)OCO3)c1	-2.8%	29.4%	0.8%	-2.5%	?	.
COc1ccc(C(CC(=O)O)NC(=O)c2cc3ccccc3oc2=O)cc1OC (stereo not given)	-1.5%	.	.	.	.	4.2%
Cc1cc(C)c2c(N)c(C(=O)Nc3nccs3)sc2n1	0.338µM*	0.326µM*	1µM*	?	?	?
O=C(Nc1cccc(-c2csc(Nc3ccc(Cl)cc3)n2)c1)c1cc([N+](=O)[O-])cc(C(F)(F)F)c1	-2.9%	-11.4%	-0.7%	-13.9%	?	.
CCn1cnc2c(Nc3cc(F)cc(F)c3)nc(C#N)nc21	1.0%	2.1%	-7.0%	16.4%	?	.
c1ccc(-c2cn(C[C@H]3CC[C@H](Cn4cc(-c5ccccn5)nn4)O3)nn2)nc1	-1.6%	0.3%	-1.5%	3.1%	14.1%	.
Cc1cccc(C(=O)Oc2ccc(/C=N/NC(=O)c3ccccc3O)cc2)c1	13.5µM*	16.4%	26.5%	17.0%	?	4.9%[1.84 µM]
C=CC(=O)OCCOCCOC(=O)C=C	.	.	.	.	.	-30.1%
CCCCN(CC)CCCNC(=O)c1ccc2c(c1)N(CC)C(=O)c1ccccc1S2(=O)=O	-1.6%	-0.2%	-14.2%	-4.5%	26.7%	.
C=CCn1c(SCC(=O)N(CCOC)c2c(N)n(CC(C)C)c(=O)[nH]c2=O)nc2ccccc21	-0.1%	-1.6%	2.5%	-0.5%	14.9%	.
CC(=O)c1cccc(NC(=O)N2CCC(NC(=O)C3CCCCC3)CC2)c1	0.8%	0.6%	-2.5%	-0.7%	-4.3%	.
CC(C)NC(=O)NC(=O)COC(=O)c1c2c(nc3ccccc13)CCC2	-0.3%	-45.8%	-2.3%	-5.5%	23.1µM*	.
COc1ccc(-c2cn3nc(SCC(=O)Nc4ccccc4F)ccc3n2)cc1	1.07µM*	.	.	.	.	.
CCOc1ccc2nc(N3CCCC(C(=O)NCc4ccc(C)cc4)C3)sc2c1 (stereo not given)	-18.9%	.	.	.	.	16.1%
COCCn1c(SCC(=O)N2CCCCCC2)nc2c([nH]c3ccccc32)c1=O	5.4%	-2.3%	3.3%	6.4%	-16.7%	.
Cc1csc(NC(=O)[C@@H]2CCCN2C(=O)c2cccs2)n1	6.0%	9.1%	-4.4%	-4.5%	-5.6%	-2.4%
